# Results taken from PubChem BioAssay (Tox21).
# Inconclusive results are not listed. Where a call stands in place of a potency, no number is given. Unmarked numbers belong to inactive results. Activity calls are given as the source filed them. Unless noted, calls come from the whole dose curve; as a rule, active = well fitted curve in the direction sought with a large enough effect in the repeat runs; inconclusive = weak or mixed curves; inactive = no such curve, though single readings can be large; an effect the other way counts as inactive or inconclusive.
# Legend:
# [1] = molecular target: Aryl hydrocarbon receptor (Homo sapiens) (UniProt P35869); experiment: qHTS assay to identify small molecule that activate the aryl hydrocarbon receptor (AhR) signaling pathway (AID 743085);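 note: HG2L7.5c1 human HepG2 liver cells with stably integrated DRE-driven firefly reporter; series mostly up to about 70 µM; nearly all actives have a fitted effect of over 15% in size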
# Chain of Aryl hydrocarbon receptor (Homo sapiens) (P35869 whole entry, looked up): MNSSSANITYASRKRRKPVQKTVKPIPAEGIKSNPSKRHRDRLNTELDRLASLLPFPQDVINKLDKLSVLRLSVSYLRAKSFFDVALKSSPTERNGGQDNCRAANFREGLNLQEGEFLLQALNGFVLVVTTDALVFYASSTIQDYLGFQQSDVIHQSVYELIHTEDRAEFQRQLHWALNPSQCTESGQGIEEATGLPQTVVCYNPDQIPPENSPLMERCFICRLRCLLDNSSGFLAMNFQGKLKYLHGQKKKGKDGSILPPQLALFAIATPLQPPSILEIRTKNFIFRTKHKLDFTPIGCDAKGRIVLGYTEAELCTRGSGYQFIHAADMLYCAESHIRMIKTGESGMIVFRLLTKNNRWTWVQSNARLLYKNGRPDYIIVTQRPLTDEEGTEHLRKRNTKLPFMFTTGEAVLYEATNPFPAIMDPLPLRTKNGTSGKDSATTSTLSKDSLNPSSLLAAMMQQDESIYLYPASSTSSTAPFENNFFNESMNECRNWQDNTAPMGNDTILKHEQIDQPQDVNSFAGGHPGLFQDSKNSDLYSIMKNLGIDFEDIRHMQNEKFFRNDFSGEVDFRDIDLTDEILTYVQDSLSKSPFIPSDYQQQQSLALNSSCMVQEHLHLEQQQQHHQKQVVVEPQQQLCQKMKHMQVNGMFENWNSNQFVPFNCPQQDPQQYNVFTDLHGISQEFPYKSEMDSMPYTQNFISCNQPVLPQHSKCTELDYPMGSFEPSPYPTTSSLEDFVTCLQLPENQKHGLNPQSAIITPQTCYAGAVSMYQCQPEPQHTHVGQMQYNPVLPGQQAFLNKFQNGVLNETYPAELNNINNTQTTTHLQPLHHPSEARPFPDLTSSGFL
# In short: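 Luminescence (ONE-Glo) from a dioxin-responsive-element luciferase reporter in HG2L7.5c1 HepG2 cells after 24 hr compound exposure at 37C; viability measured by CellTiter-Fluor fluorescence beforehand.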
# [2] = qHTS assay to identify small molecule that activate the aryl hydrocarbon receptor (AhR) signaling pathway - cell viability counter screen (AID 743086);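 note: HepG2 liver cells carrying the AhR DRE luciferase reporter; series mostly up to about 70 µM; nearly all actives have a fitted effect of over 45% in size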
# In short: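 HepG2-AhR-luc (HG2L7.5c1) cells, 4000/well, treated 24 h at 37 C with compound; viability measured as CellTiter-Fluor fluorescence after 30 min in the same wells as the luciferase read.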
# [3] = molecular target: Peroxisome proliferator-activated receptor gamma (Homo sapiens) (UniProt P37231); experiment: qHTS assay to identify small molecule agonists of the peroxisome proliferator-activated receptor gamma (PPARg) signaling pathway (AID 743094; active = well fitted activation curve with a large enough effect in the signal ratio in the repeat runs, not every such curve was filed as active; the % refers to the signal ratio)
# Chain of Peroxisome proliferator-activated receptor gamma (Homo sapiens) (P37231 whole entry, looked up): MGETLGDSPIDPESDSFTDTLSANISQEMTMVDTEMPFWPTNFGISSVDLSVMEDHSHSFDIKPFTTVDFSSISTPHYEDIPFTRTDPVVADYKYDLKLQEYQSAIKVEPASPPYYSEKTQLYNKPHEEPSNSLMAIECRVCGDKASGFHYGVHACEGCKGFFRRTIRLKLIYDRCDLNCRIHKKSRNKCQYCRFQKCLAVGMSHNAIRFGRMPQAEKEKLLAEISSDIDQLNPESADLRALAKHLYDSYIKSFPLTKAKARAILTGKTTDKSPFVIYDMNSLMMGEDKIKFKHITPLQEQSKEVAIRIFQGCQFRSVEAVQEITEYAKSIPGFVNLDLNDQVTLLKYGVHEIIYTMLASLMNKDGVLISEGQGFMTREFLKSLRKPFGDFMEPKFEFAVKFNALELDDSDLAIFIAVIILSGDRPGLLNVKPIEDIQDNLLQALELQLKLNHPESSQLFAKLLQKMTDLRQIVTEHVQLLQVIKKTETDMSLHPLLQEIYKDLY
# In short: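 Cells from the PPARg UAS-bla HEK293H line are plated and incubated 5 h at 37C. Compounds in DMSO are pinned in and left 17 h at 37C. LiveBLAzer B/G substrate is then added for 1 h at room temperature before fluorescence is measured.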
# [4] = molecular target: Peroxisome proliferator-activated receptor gamma (Homo sapiens) (UniProt P37231); experiment: qHTS assay to identify small molecule antagonists of the peroxisome proliferator-activated receptor gamma (PPARg) signaling pathway (AID 743191; calls by dose curve; note: series mostly up to about 63 µM; nearly all actives have a fitted effect of over 30% in size)
# In short: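 GeneBLAzer PPARg UAS-bla HEK293H cells, 5 h post-plating, exposed to compounds 17 h at 37C. LiveBLAzer B/G FRET substrate added for 1 h at room temperature; beta-lactamase reporter read by fluorescence intensity.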
# [5] = qHTS assay to identify small molecule antagonists of the peroxisome proliferator-activated receptor gamma (PPARg) signaling pathway - cell viability counter screen (AID 743194); note: nearly all actives have a fitted effect of over 55% in size
# In short: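 Cytotoxicity counter screen in PPARg-bla HEK293H cells, same wells as reporter assay. Compounds plus 50 nM rosiglitazone (final) for 17 h at 37 C, then viability read by CellTiter-Glo luminescence.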
# [6] = qHTS assay to identify small molecule agonists of the peroxisome proliferator-activated receptor delta (PPARd) signaling pathway - cell viability counter screen (AID 743211); note: nearly all actives have a fitted effect of over 55% in size; note: potency is the fitted concentration of half-maximal effect
# In short: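 Viability was measured as CellTiter-Glo luminescence (30 min, room temperature) in the same wells as the beta-lactamase readout. GeneBLAzer PPARd UAS-bla HEK293H cells received compound after 5 h plating and were incubated 17 h at 37 C.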
# [7] = qHTS assay to identify small molecule antagonists of the peroxisome proliferator-activated receptor delta (PPARd) signaling pathway - cell viability counter screen (AID 743213); note: nearly all actives have a fitted effect of over 50% in size; note: potency is the fitted concentration of half-maximal effect
# In short: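 CellTiter-Glo was added to PPARd-bla HEK293H wells following 17 h compound treatment in the presence of 300 nM L165041. Luminescence was recorded after 30 min at room temperature.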
# [8] = molecular target: Peroxisome proliferator-activated receptor delta (Homo sapiens) (UniProt Q03181); experiment: qHTS assay to identify small molecule antagonists of the peroxisome proliferator-activated receptor delta (PPARd) signaling pathway (AID 743215; active = well fitted inhibition curve with a large enough effect in the signal ratio in the repeat runs, not every such curve was filed as active; the % refers to the signal ratio;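 note: cells stimulated with agonist L165041 at 300 nM final during compound exposure; series mostly up to about 62 µM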)
# Chain of Peroxisome proliferator-activated receptor delta (Homo sapiens) (Q03181 whole entry, looked up): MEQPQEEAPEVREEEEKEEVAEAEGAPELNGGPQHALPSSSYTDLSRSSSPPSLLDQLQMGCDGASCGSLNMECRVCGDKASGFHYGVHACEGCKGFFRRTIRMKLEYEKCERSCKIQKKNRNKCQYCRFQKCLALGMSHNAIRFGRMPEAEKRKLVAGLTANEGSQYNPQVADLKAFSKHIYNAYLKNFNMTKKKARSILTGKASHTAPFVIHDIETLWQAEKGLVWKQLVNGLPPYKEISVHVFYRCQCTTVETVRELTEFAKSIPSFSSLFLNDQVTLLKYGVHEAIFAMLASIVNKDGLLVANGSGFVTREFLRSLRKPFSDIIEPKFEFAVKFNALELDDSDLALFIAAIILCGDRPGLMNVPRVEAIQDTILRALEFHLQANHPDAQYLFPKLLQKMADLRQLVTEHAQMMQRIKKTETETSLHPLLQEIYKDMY
# In short: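 Cells: HEK293H with a UAS-driven beta-lactamase reporter responsive to PPARd. Compounds were co-added with L165041 (300 nM, final) and incubated 17 h at 37 C before a 2 h room-temperature FRET substrate step and fluorescence reading.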
# [9] = qHTS assay to identify small molecule agonists of the farnesoid-X-receptor (FXR) signaling pathway - cell viability counter screen (AID 743218); note: nearly all actives have a fitted effect of over 45% in size; note: potency is the fitted concentration of half-maximal effect
# In short: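 Cells were seeded, left 5 h at 37 C and 5% CO2, then dosed with compound in DMSO for 16 h. After the beta-lactamase FRET read, CellTiter-Glo was added and luminescence measured 30 min later.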
# [10] = molecular target: Vitamin D3 receptor (Homo sapiens) (UniProt P11473); experiment: qHTS assay to identify small molecule agonists of the vitamin D receptor (VDR) signaling pathway (AID 743222; calls by dose curve)
# Chain of Vitamin D3 receptor (Homo sapiens) (P11473 whole entry, looked up): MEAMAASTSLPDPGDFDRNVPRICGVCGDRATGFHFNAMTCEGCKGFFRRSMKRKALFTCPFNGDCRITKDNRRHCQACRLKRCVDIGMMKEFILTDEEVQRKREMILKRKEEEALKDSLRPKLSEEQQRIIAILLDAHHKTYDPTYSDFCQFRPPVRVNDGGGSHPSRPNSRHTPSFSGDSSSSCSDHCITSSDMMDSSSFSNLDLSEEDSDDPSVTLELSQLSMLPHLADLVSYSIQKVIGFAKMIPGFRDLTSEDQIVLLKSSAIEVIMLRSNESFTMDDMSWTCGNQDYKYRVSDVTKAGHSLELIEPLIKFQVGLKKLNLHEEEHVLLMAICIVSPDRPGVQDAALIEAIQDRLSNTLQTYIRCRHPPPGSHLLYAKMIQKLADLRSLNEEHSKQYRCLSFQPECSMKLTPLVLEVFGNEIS
# In short: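 Cells carrying a VDR-driven beta-lactamase reporter are seeded at 2,000 per well and rested 4 h. Compounds in DMSO are added for 16 h at 37C, and FRET substrate fluorescence is measured after 2 h at room temperature.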
# [11] = molecular target: Vitamin D3 receptor (Homo sapiens) (UniProt P11473); experiment: qHTS assay to identify small molecule antagonists of the vitamin D receptor (VDR) signaling pathway (AID 743223; active = well fitted inhibition curve with a large enough effect in the signal ratio in the repeat runs, not every such curve was filed as active; the % refers to the signal ratio)
# In short: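 Antagonist mode: compound added to VDR-bla cells alongside agonist 1alpha,25-dihydroxyvitamin D3 (3 nM final), incubation 16 h at 37C. Read-out is LiveBLAzer FRET fluorescence, 2 h at room temperature.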
# [12] = qHTS assay to identify small molecule agonists of the vitamin D receptor (VDR) signaling pathway - cell viability counter screen (AID 743224); note: nearly all actives have a fitted effect of over 50% in size; note: potency is the fitted concentration of half-maximal effect; for activity change, negative = cytotoxicity: series mostly up to about 63 µM
# In short: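 Cells: VDR-bla, 2,000/well, settled 4 h. Treatment: compounds in DMSO, 16 h, 37C/5% CO2. Readout: CellTiter-Glo luminescence after 30 min RT.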
# [13] = qHTS assay for small molecule agonists of the antioxidant response element (ARE) signaling pathway (AID 743202; active = well fitted activation curve with a large enough effect in the signal ratio in the repeat runs, not every such curve was filed as active; the % refers to the signal ratio; note: potency is the fitted concentration of half-maximal effect)
# In short: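 HepG2 ARE-bla reporter line, 2,000 cells/well; 5 h preincubation 37 C/5% CO2; compound (DMSO) 16 h 37 C; B/G FRET substrate 2 h RT; fluorescence intensity.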
# [14] = qHTS assay for small molecule agonists of the antioxidant response element (ARE) signaling pathway - cell viability counter screen (AID 743203; calls by dose curve; note: nearly all actives have a fitted effect of over 55% in size)
# In short: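 Cytotoxicity was tested in parallel with the ARE reporter screen. ARE-bla HepG2 cells were exposed to compounds for 16 hrs, and viability was taken from CellTiter-Glo luminescence.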
# [15] = qHTS assay for small molecule activators of the heat shock response signaling pathway (AID 743210; active = well fitted activation curve with a large enough effect in the signal ratio in the repeat runs, with a control signal flat, not every such curve was filed as active; the % refers to the signal ratio;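 note: HeLa cells with beta-lactamase reporter driven by heat shock elements; series mostly up to about 63 µM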)
# In short: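 Beta-lactamase reporter read-out: FRET substrate fluorescence after 2.5 h at RT, following 5 h compound treatment at 37 C of HeLa cells carrying HSE-driven bla reporter; quantitative HTS format.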
# [16] = molecular target: Peroxisome proliferator-activated receptor delta (Homo sapiens) (UniProt Q03181); experiment: qHTS assay to identify small molecule agonists of the peroxisome proliferator-activated receptor delta (PPARd) signaling pathway (AID 743212; calls by dose curve)
# In short: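 Read-out: beta-lactamase FRET fluorescence after 2 h room-temperature incubation with LiveBLAzer B/G substrate. Cells were HEK293H carrying a UAS-bla reporter for PPARd, treated at 37 C with DMSO-dissolved compounds.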
# [17] = qHTS assay to identify small molecule antagonists of the farnesoid-X-receptor (FXR) signaling pathway - cell viability counter screen (AID 743221; active = well fitted cell-killing curve with a large enough effect in the repeat runs, not every such curve was filed as active; note: nearly all actives have a fitted effect of over 50% in size)
# In short: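 Cytotoxicity counter screen run in the FXR-bla reporter wells: HEK 293T cells exposed to compound with 50 uM (final) chenodeoxycholic acid for 16 h, 37 C, then viability measured by CellTiter-Glo luminescence after 30 min, room temperature.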
# [18] = molecular target: Bile acid receptor (Homo sapiens) (UniProt Q96RI1); experiment: qHTS assay to identify small molecule antagonists of the farnesoid-X-receptor (FXR) signaling pathway (AID 743217; active = well fitted inhibition curve with a large enough effect in the signal ratio in the repeat runs, not every such curve was filed as active; the % refers to the signal ratio; note: potency is the fitted concentration of half-maximal effect)
# Chain of Bile acid receptor (Homo sapiens) (Q96RI1 whole entry, looked up): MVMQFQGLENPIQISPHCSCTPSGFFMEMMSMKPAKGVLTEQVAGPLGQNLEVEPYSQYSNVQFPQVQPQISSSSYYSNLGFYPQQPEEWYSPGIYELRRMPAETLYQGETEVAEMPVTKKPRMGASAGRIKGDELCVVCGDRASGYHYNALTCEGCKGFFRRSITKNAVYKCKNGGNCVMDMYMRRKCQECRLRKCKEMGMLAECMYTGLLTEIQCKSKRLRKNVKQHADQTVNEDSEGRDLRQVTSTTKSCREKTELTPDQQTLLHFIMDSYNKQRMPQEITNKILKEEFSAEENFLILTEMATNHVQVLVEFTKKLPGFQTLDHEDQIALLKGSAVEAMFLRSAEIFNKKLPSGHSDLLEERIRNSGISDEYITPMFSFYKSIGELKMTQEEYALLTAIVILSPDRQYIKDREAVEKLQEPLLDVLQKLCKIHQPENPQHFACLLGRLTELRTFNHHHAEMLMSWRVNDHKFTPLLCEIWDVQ
# In short: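 Cells carrying a UAS-driven beta-lactamase reporter (GeneBLAzer FXR-UAS-bla HEK 293T) were plated and rested 5 h at 37 °C. Compounds in DMSO were added alongside chenodeoxycholic acid agonist at 50 uM final and left 16 h at 37 °C before FRET substrate readout.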
# [19] = qHTS assay for small molecule activators of the heat shock response signaling pathway - cell viability counter screen (AID 743209); note: nearly all actives have a fitted effect of over 50% in size
# In short: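 Cytotoxicity counter screen run in parallel with the HSE beta-lactamase reporter, using the same wells. HeLa HSE-bla cells received compound for 5 h at 37 C; ATP-based CellTiter-Glo luminescence was measured after 30 min at room temperature.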
# [20] = molecular target: Bile acid receptor (Homo sapiens) (UniProt Q96RI1); experiment: qHTS assay to identify small molecule agonists of the farnesoid-X-receptor (FXR) signaling pathway (AID 743220; active = well fitted activation curve with a large enough effect in the signal ratio in the repeat runs, not every such curve was filed as active; the % refers to the signal ratio)
# In short: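 FXR-UAS-bla HEK 293T cells carrying a UAS-driven beta-lactamase reporter were plated for 5 h at 37C/5% CO2, then exposed to DMSO-dissolved Tox21 10K compounds for 16 h at 37C. A LiveBLAzer B/G FRET substrate was loaded for 2 h at room temperature before fluorescence reading.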
structure (smiles),measurement,setting,value
CCCCCCCCCCCCCCOS(=O)(=O)O,Potency,[1],inactive
same,Potency,[2],inactive
same,Potency,[3],inactive
same,Potency,[4],inactive
same,Potency,[5],inactive
same,Potency,[6],43.6 µM (active)
same,Potency,[7],43.6 µM (active)
same,Potency,[8],inactive
same,Potency,[9],54.9 µM (active)
same,Potency,[10],inactive
same,outcome,[11],inactive
same,Potency,[12],43.6 µM (active)
C=C(C)C(=O)OCCOCC,Potency,[1],inactive
same,Potency,[2],inactive
same,Potency,[3],inactive
same,Potency,[5],inactive
same,Potency,[13],inactive
same,Potency,[14],inactive
same,Potency,[15],inactive
same,Potency,[6],inactive
same,Potency,[16],inactive
same,Potency,[8],inactive
same,Potency,[9],inactive
same,Potency,[17],inactive
same,Potency,[12],inactive
C1CCCNCCC1,Potency,[1],inactive
same,Potency,[2],inactive
same,Potency,[3],inactive
same,Potency,[5],inactive
same,Potency,[13],inactive
same,Potency,[14],inactive
same,Potency,[6],inactive
same,Potency,[16],inactive
same,Potency,[18],inactive
same,Potency,[9],inactive
same,Potency,[10],inactive
same,Potency,[12],inactive
S=C([S-])NCCNC(=S)[S-].[Mn+2],Potency,[1],inactive
same,Potency,[2],inactive
same,Potency,[3],inactive
same,Potency,[4],inactive
same,Potency,[13],6.86 µM (active)
same,Potency,[14],inactive
same,Potency,[19],inactive
same,Potency,[17],inactive
same,Potency,[10],inactive
same,Potency,[12],inactive
C/C=C/C(=O)CC,Potency,[1],inactive
same,Potency,[2],inactive
same,Potency,[3],inactive
same,"ratio activity, negative = inhibition",[4],6.72% [at 13.2 µM]
same,activation,[13],-1.61% [at 18.1 µM]
same,"viability change, negative = cytotoxic",[14],0.863% [at 18.1 µM]
same,"activity change, negative = cytotoxicity",[19],2.01% [at 13.2 µM]
same,activation,[15],-0.278% [at 13.2 µM]
same,"activity change, negative = cytotoxicity",[6],2.34% [at 13.2 µM]
same,activation,[16],2.05% [at 13.2 µM]
same,"ratio activity, negative = inhibition",[8],2.27% [at 13.7 µM]
same,"viability change, negative = cytotoxic",[9],6.33% [at 13.2 µM]
same,"activity change, negative = cytotoxicity",[17],-0.419% [at 13.2 µM]
same,"activity change, negative = cytotoxicity",[12],7.61% [at 13.2 µM]
C[C@H](CCC(=O)O)[C@H]1CC[C@H]2[C@@H]3CC[C@@H]4C[C@H](O)CC[C@]4(C)[C@H]3C[C@H](O)[C@]12C,Potency,[1],inactive
same,Potency,[2],inactive
same,Potency,[3],inactive
same,Potency,[4],inactive
same,Potency,[14],inactive
same,Potency,[15],inactive
O=S(=O)(Oc1ccc(Cl)cc1)c1ccccc1,Potency,[1],inactive
same,Potency,[2],inactive
same,Potency,[3],inactive
same,Potency,[5],inactive
same,Potency,[13],inactive
same,Potency,[14],inactive
same,Potency,[19],inactive
same,Potency,[15],inactive
same,Potency,[6],inactive
same,Potency,[7],inactive
same,Potency,[18],inactive
same,Potency,[20],inactive
same,Potency,[17],inactive
same,Potency,[10],inactive
same,Potency,[12],inactive
COC(=O)c1ccc(I)cc1S(=O)(=O)NC(=O)Nc1nc(C)nc(OC)n1,Potency,[1],inactive
same,Potency,[2],inactive
same,Potency,[3],inactive
same,Potency,[5],inactive
same,Potency,[13],inactive
same,Potency,[14],inactive
same,Potency,[19],inactive
same,Potency,[6],inactive
same,Potency,[9],inactive
same,Potency,[17],inactive
same,Potency,[10],inactive
same,outcome,[11],inactive
same,Potency,[12],inactive
Cn1c(=O)cc(Oc2ccc(F)cc2F)c2cnc(NCC(C)(C)O)nc21,Potency,[1],inactive
same,Potency,[2],inactive
same,Potency,[3],inactive
same,Potency,[5],inactive
same,Potency,[13],30.6 µM (active)
same,Potency,[14],inactive
same,Potency,[6],inactive
same,Potency,[16],inactive
same,Potency,[18],43.6 µM (active)
same,Potency,[20],inactive
same,Potency,[17],inactive
CN1CCN(C(c2ccccc2)c2ccccc2)CC1,Potency,[1],inactive
same,Potency,[2],inactive
same,Potency,[3],inactive
same,Potency,[5],inactive
same,Potency,[13],inactive
same,Potency,[14],inactive
same,Potency,[6],inactive
same,Potency,[16],inactive
same,Potency,[7],inactive
same,Potency,[8],inactive
same,Potency,[9],inactive
same,Potency,[17],inactive
same,Potency,[10],inactive
same,outcome,[11],inactive
same,Potency,[12],inactive
